Results published in PubChem BioAssay (NCI).
About 83,000 compounds went through this panel and 20% of them were active in at least one assay; those are over-represented in the sample as a whole.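 How to read the values: 0–100, growth inhibition (40 = 60% inhibited); 0, no net growth; -100 to 0, cell death (-40 = 40% of starting cells died; -100 = all dead).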 Unmarked numbers belong to inactive results. Calls of active or inactive are those of the source. The calls were made as follows: active = growth percent below 10; inactive = the rest.

Experiments:
Experiment in all cases: NCI-60 one-dose screen, 48 h (100 = growth as untreated, 0 = no growth, -100 = all killed)
Details in all cases: 10 µM unless noted
SR leukemia = test system: SR leukemia
RPMI-8226 leukemia = test system: RPMI-8226 leukemia
OVCAR-8 ovarian = test system: OVCAR-8 ovarian
OVCAR-5 ovarian = test system: OVCAR-5 ovarian
OVCAR-4 ovarian = test system: OVCAR-4 ovarian
SK-OV-3 ovarian = test system: SK-OV-3 ovarian
IGROV1 ovarian = test system: IGROV1 ovarian
OVCAR-3 ovarian = test system: OVCAR-3 ovarian
HS 578T breast = test system: HS 578T breast
NCI/ADR-RES ovarian = test system: NCI/ADR-RES ovarian
T-47D breast = test system: T-47D breast
BT-549 breast = test system: BT-549 breast
MDA-MB-435 melanoma = test system: MDA-MB-435 melanoma
SW-620 colon = test system: SW-620 colon
MCF7 breast = test system: MCF7 breast
HCT-116 colon = test system: HCT-116 colon
HCC-2998 colon = test system: HCC-2998 colon
KM12 colon = test system: KM12 colon

SMILES: Cc1ccc(Nc2oc(-c3ccccc3)nc2[P+](c2ccccc2)(c2ccccc2)c2ccccc2)cc1
- growth (SR leukemia): 8.76% (active)
- growth (RPMI-8226 leukemia): -38.3% (active)
- growth (OVCAR-8 ovarian): -27.3% (active)
- growth (OVCAR-5 ovarian): 11.3%
- growth (OVCAR-4 ovarian): 6.45% (active)
- growth (SK-OV-3 ovarian): -33.7% (active)
- growth (IGROV1 ovarian): -11.9% (active)
- growth (OVCAR-3 ovarian): -30.7% (active)
- growth (HS 578T breast): -38.9% (active)
- growth (NCI/ADR-RES ovarian): -52.3% (active)
- growth (T-47D breast): -28.5% (active)
- growth (BT-549 breast): -21.5% (active)
- growth (MDA-MB-435 melanoma): -62.8% (active)
- growth (SW-620 colon): -48.2% (active)
- growth (MCF7 breast): -20.2% (active)
- growth (HCT-116 colon): -66.4% (active)
- growth (HCC-2998 colon): -89.4% (active)
- growth (KM12 colon): -51.5% (active)

SMILES: COC(CCP(=O)(c1ccccc1)c1ccccc1)(C(=O)c1ccccc1)c1ccccc1 (centres undefined)
- growth (SR leukemia): -8.14% (active)
- growth (RPMI-8226 leukemia): 4.88% (active)
- growth (OVCAR-8 ovarian): 77%
- growth (OVCAR-5 ovarian): 84.1%
- growth (OVCAR-4 ovarian): 61.3%
- growth (SK-OV-3 ovarian): 83.5%
- growth (IGROV1 ovarian): -19.4% (active)
- growth (OVCAR-3 ovarian): 77.1%
- growth (HS 578T breast): 83.5%
- growth (NCI/ADR-RES ovarian): 57.7%
- growth (T-47D breast): 47.6%
- growth (BT-549 breast): 60.4%
- growth (MDA-MB-435 melanoma): 71.4%
- growth (SW-620 colon): 76%
- growth (MCF7 breast): 35.1%
- growth (HCT-116 colon): 45.5%
- growth (HCC-2998 colon): 72.7%
- growth (KM12 colon): 57.3%

SMILES: O=C1/C(=C/c2ccccc2)COc2ccc(O)cc21
- growth (SR leukemia): 17.6%
- growth (RPMI-8226 leukemia): -16.5% (active)
- growth (OVCAR-8 ovarian): 95.9%
- growth (OVCAR-5 ovarian): 104%
- growth (OVCAR-4 ovarian): 99.5%
- growth (SK-OV-3 ovarian): 124%
- growth (IGROV1 ovarian): 105%
- growth (OVCAR-3 ovarian): 98.7%
- growth (HS 578T breast): 107%
- growth (NCI/ADR-RES ovarian): 104%
- growth (T-47D breast): 80.7%
- growth (BT-549 breast): 81.2%
- growth (MDA-MB-435 melanoma): 68.4%
- growth (SW-620 colon): 53.1%
- growth (MCF7 breast): 23.7%
- growth (HCT-116 colon): 51.9%
- growth (HCC-2998 colon): 101%
- growth (KM12 colon): 41.4%
